This assay has as its target T1, Protein deacetylase HDAC6 (Homo sapiens) (UniProt Q9UBN7).
T1 sequence (whole entry): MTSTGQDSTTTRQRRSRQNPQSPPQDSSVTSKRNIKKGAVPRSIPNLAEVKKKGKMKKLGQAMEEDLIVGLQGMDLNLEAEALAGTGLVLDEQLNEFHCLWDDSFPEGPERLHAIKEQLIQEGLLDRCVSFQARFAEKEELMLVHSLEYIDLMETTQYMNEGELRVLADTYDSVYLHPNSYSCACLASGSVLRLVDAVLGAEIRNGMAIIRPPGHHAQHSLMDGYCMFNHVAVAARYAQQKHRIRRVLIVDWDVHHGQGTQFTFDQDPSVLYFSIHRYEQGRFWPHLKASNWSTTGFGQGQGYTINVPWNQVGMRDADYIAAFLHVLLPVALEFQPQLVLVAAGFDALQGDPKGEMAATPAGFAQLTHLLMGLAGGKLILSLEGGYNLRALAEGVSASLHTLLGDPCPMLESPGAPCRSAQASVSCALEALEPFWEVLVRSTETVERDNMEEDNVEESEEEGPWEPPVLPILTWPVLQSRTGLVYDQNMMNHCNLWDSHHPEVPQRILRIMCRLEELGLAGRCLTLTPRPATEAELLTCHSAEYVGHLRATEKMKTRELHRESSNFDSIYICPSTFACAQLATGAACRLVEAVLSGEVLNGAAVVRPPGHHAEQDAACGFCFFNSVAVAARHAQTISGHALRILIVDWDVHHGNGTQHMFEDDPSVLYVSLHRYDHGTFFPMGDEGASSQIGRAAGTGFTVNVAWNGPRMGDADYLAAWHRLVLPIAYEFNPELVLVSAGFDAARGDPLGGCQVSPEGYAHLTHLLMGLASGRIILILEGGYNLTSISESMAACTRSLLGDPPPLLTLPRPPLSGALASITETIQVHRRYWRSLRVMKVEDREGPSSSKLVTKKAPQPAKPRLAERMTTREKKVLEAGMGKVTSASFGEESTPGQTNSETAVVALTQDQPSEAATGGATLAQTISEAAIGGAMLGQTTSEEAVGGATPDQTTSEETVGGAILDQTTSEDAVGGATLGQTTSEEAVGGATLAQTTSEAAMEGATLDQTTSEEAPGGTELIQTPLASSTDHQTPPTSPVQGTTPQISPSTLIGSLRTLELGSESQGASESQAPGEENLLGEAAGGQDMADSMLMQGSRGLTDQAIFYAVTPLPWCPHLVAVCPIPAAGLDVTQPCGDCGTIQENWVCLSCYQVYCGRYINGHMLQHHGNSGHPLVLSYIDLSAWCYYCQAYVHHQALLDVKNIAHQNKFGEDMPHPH
The conditions noted are these: at 10 µM.

Among all 5,600 compounds or so, about 150 (2.7%) showed an effect of 50% or more. Many of the other results were omitted from the sample, so strong results are more common in it than they were.

By inhibition is commonly meant the relative decrease from the control value, in per cent. On to `CC(C)n1nccc1-c1ncccc1COc1cccc(O)c1C=O`, for which the inhibition amounted to 0.21%. `Cc1cc(CCCOc2c(C)cc(-c3noc(C(F)(F)F)n3)cc2C)on1`: the inhibition was determined as -3.38%. As for `Cc1ccc(S(=O)(=O)NCc2ccccc2)cc1`, the figure is -1.3%; as for `O=C1NC(=O)/C(=C/c2cccc(C(F)(F)F)c2)S1`, 8.21%. To `CC/C(=C(\c1ccc(O)cc1)c1ccc(OCCNC)cc1)c1ccccc1` belongs -2.91%; to `O=C(CCCCCN1C(=O)c2cccc3cccc(c23)C1=O)NO`, 98.7%.

Take `COc1ccc(Cl)cc1[C@]1(F)C(=O)Nc2cc(C(F)(F)F)ccc21`: the inhibition was -2.57%. To `C[C@H](NCc1ccc(OCc2cccc(F)c2)cc1)C(N)=O` belongs 88.8%; to `CC(C)(C)[C@H]1CC[C@H](CC2=C(O)C(=O)c3ccccc3C2=O)CC1`, 4.06%; to `O=C1Nc2cc(Br)ccc2/C1=C1/Nc2ccccc2/C1=N\O`, 2.55%. To `Cc1noc(C)c1-c1cc(O)cc(C(O)c2ccccc2)c1` (stereo not drawn) belongs 2.55%; to `Cc1ccc(OCCSc2ncccn2)c(Br)c1`, 77.5%; to `O=C1c2cccc(O)c2C(=O)c2c(O)cccc21`, -4.52%. As for `COc1cccc(OC)c1-c1cc(C(=O)NC2(C(=O)O)C3CC4CC(C3)CC2C4)nn1-c1ccnc2cc(Cl)ccc12` (stereo not drawn), the figure is 0.43%; as for `CS(=O)(=O)c1ccc(Oc2cc(F)cc(C#N)c2)c2c1[C@H](O)C(F)(F)C2`, -4.01%. For `CN[C@H](CC(C)C)C(=O)N[C@H]1C(=O)N[C@@H](CC(N)=O)C(=O)N[C@H]2C(=O)N[C@H]3C(=O)N[C@H](C(=O)N[C@H](C(=O)O)c4cc(O)cc(O)c4-c4cc3ccc4O)[C@H](O[C@H]3C[C@](C)(N)[C@@H](O)[C@H](C)O3)c3ccc(c(Cl)c3)Oc3cc2cc(c3O[C@@H]2O[C@H](CO)[C@@H](O)[C@H](O)[C@H]2O[C@H]2C[C@](C)(NCc3ccc(-c4ccc(Cl)cc4)cc3)[C@@H](O)[C@H](C)O2)Oc2ccc(cc2Cl)[C@H]1O`, the inhibition was found to be 0.32%. For `C/N=c1/nc(-c2ccccc2)n(-c2ccccc2)s1`, the inhibition was 69.9%. To `O=c1[nH]cnc2ccccc12` belongs -1.07%; to `Nc1n[nH]c2nnc(-c3c(-c4ccccc4)nn4ccccc34)cc12`, 1.45%.

With `Cc1cc(O)c2c(c1)C(=O)c1cccc(O)c1C2=O`, the inhibition is 6.5%. As for `CCCCCCCCCCCCCCCCCCCCCC(=O)Nc1ccn([C@@H]2O[C@H](CO)[C@@H](O)[C@@H]2O)c(=O)n1`, the figure is -7.93%; as for `C[C@]12CC[C@H](O)CC1=CCC1C2CC[C@]2(C)C(n3cnc4ccccc43)=CCC12` (stereo partly drawn), 10.9%. To `O=c1c(-c2ccc(O)cc2)coc2c(C3OC(CO)C(O)C(O)C3O)c(O)ccc12` (stereo not drawn) belongs -5.66%. To `Cc1cc(C)cc(NC(=O)Nc2ccc(OS(N)(=O)=O)cc2)c1` belongs 76.1%. For `O=C(/C=C/C=C/c1ccc2c(c1)OCO2)N1CCCCC1`, the inhibition came to 61.2%. As for `CC(C)=CCC[C@](C)(O)[C@H]1CC[C@]2(C)[C@@H]1[C@H](O)C[C@@H]1[C@@]3(C)CC[C@H](O)C(C)(C)[C@@H]3[C@@H](O)C[C@]12C`, the figure is -3.01%; as for `c1nc2c(NC3CCCCC3)nc(Nc3ccc(N4CCOCC4)cc3)nc2[nH]1`, -4.12%; as for `O=C(O)c1cnn(-c2nc3cc(OC(F)(F)F)c(Cl)cc3[nH]2)c1`, 95.9%. To `CCn1c(=O)c(-c2ccc(Cl)cc2Cl)cc2cnc(Nc3ccc(N4CCNCC4)c(F)c3)nc21` belongs -3.08%; to `O=C(O)CCCN1C(=O)c2cccc3cccc(c23)C1=O`, -1.41%; to `O=C1[C@@H]2[C@H]3CC[C@H](C3)[C@@H]2C(=O)N1CCCCN1CCN(c2ncccn2)CC1`, 6.98%.

In the case of `CC/C(=C(\c1ccc(OCCN(C)C)cc1)c1cccc(O)c1)c1ccccc1`, the inhibition is -4.47%. To `CCC(CC)Nc1cc(C)nc(Oc2c(C)cc(C)cc2C)c1C` belongs -6.76%. Take `Nc1nc(N)c2nc(-c3cccc(O)c3)cnc2n1`: the inhibition was determined as 66.2%. As for `CC(C)[C@@H](CS(=O)(=O)C(C)C)N1C(=O)[C@@](C)(CC(=O)O)C[C@H](c2cccc(Cl)c2)[C@H]1c1ccc(Cl)cc1`, the figure is -1.54%. On to `O=C(O)CCCc1ccccc1`, for which the inhibition is -4.8%. To `Cc1ccc(-c2[nH]nc3c2C(c2cccc(O)c2)N(c2ccc(C(=O)O)cc2)C3=O)cc1` (stereo not drawn) belongs -3.95%; to `Cc1cc(O)c2c(=O)c3c(O)cc(O)c4c5c(O)cc(O)c6c(=O)c7c(O)cc(C)c8c1c2c(c34)c(c78)c65`, 22.2%; to `CC1CCc2c(cc(Br)c(F)c2Br)N1C=O` (stereo not drawn), 3.01%. For `CN(C)CC(O)Cn1c2ccc(Br)cc2c2cc(Br)ccc21` (stereo not drawn), the inhibition was -0.45%.

Regarding `CN(C)c1ccc(C(=C2C=CC(=[N+](C)C)C=C2)c2ccc(N(C)C)cc2)cc1`, the inhibition is 59.7%.

In the case of `O=C(Nc1cc2cc[nH]c2cn1)c1ccccc1`, the inhibition is 97.7%.

`O=C(O)C1CCCN(CCC=C(c2ccccc2)c2ccccc2)C1` (stereo not drawn): the inhibition stood at -1.71%. To `CCC[C@@]1(CCc2ccccc2)CC(O)=C([C@H](CC)c2cccc(NS(=O)(=O)c3ccc(C(F)(F)F)cn3)c2)C(=O)O1` belongs -1.6%.

On to `O=c1c(O)c(-c2ccc(O)cc2)oc2cc(O)cc(O)c12`, for which the inhibition is 47.1%. As for `C[C@@H]1O[C@@]2(CS1)CN1CCC2CC1.C[C@H]1O[C@]2(CS1)CN1CCC2CC1`, the figure is -5.94%; as for `O=C(NCC(=O)N1CCCCC1)Nc1ccc2nnsc2c1`, 4.96%; as for `Nc1ncccc1-c1nc2ccc(-c3ccccc3)nc2n1-c1ccc(C2(N)CCC2)cc1`, 0.11%. To `C=C1C(=O)[C@@]23C(CC[C@@H]1[C@H]2O)[C@@]12CO[C@]3(O)[C@@H](O)[C@@H]1C(C)(C)CC[C@@H]2O` (stereo partly drawn) belongs -6.66%; to `CC(C)(Sc1ccncc1-c1ccc(C#N)c2ccccc12)C(=O)O`, 2.75%; to `COc1cc(Br)c(S(=O)(=O)Nc2ccc(C(F)(F)F)c(O[C@@H]3CCN(C)C3)c2)cc1OC`, -1.99%.

Take `O=C(CN1CCN(Cc2ccc3c(c2)OCO3)CC1)N1c2ccccc2Sc2ccccc21`: the inhibition was 4.21%.

As to `O=C(Nc1ccc(O)cc1)c1ccccc1O`, the inhibition is 44.6%.

The record behind these values is ChEMBL document CHEMBL4808148, “HDAC6 screening dataset using tau-based substrate in an enzymatic assay yields selective inhibitors and activators” (2021).
